Results taken from PubChem BioAssay (Tox21).
Results filed as inconclusive are left out. Entries that show only a call come without a potency. Calls of active or inactive are those of the source. Unless noted, the call rests on the fitted dose curve; in most records, active means well fitted curve in the direction sought with a large enough effect in the repeat runs; inconclusive means weak or mixed curves; inactive means no such curve, though single readings can be large; an effect the other way counts as inactive or inconclusive.

Experiments:
[1] = qHTS assay to identify small molecule antagonists of the thyroid receptor (TR) signaling pathway - cell viability counter screen (AID 743064); further: nearly all actives have a fitted effect of over 50% in size; further: potency means the concentration at half of the fitted maximal effect
Outline: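 Viability of T3-stimulated (1 nM final) GH3.TRE-Luc cells is measured by CellTiter-Fluor fluorescence after 23.5 h compound exposure at 37 °C plus 30 min reagent incubation.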

[2] = qHTS assay to identify small molecule antagonists of the thyroid receptor (TR) signaling pathway (AID 743065); further: nearly all actives have a fitted effect of over 55% in size; further: potency means the concentration at half of the fitted maximal effect
Outline: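 GH3.TRE-Luc rat pituitary cells carrying two TR response elements driving luciferase were plated for 4 h, given compound plus 1 nM T3 (final), and incubated 23.5 h at 37 C. ONE-Glo luminescence measured reporter inhibition; CellTiter-Fluor fluorescence tracked cytotoxicity.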

[3] = test system: thyroid hormone receptor (rat, GH3 cells); assay: qHTS assay to identify small molecule agonists of the thyroid receptor (TR) signaling pathway (AID 743066; calls by dose curve)
[4] = qHTS assay to identify small molecule antagonists of the estrogen receptor alpha (ER-alpha) signaling pathway - cell viability counter screen (AID 743074; calls by dose curve; further: nearly all actives have a fitted effect of over 45% in size; further: potency means the concentration at half of the fitted maximal effect)
[5] = target: Estrogen receptor (Homo sapiens) (UniProt P03372); assay: qHTS assay to identify small molecule agonists of the estrogen receptor alpha (ER-alpha) signaling pathway (AID 743075; calls by dose curve)
Sequence of Estrogen receptor (Homo sapiens) (P03372 whole entry, looked up): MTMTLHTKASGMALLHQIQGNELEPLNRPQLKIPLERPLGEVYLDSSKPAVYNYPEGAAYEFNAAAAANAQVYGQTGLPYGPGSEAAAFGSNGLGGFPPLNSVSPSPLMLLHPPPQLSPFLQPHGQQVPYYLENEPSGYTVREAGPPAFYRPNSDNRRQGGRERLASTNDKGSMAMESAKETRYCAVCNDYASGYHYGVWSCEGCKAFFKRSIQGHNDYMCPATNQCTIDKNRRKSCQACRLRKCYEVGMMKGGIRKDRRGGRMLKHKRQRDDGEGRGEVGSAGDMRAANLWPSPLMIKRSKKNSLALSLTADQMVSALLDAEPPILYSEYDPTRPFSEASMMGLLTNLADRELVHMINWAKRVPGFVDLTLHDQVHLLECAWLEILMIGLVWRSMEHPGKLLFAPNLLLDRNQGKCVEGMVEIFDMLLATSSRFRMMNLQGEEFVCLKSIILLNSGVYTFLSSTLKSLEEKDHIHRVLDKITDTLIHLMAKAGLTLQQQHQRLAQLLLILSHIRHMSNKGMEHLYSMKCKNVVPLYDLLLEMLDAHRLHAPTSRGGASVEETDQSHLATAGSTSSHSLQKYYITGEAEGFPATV

[6] = qHTS assay to identify small molecule antagonists of the estrogen receptor alpha (ER-alpha) signaling pathway using the BG1 cell line (AID 743080; calls by dose curve;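 further: BG1 cells stimulated with 17beta-estradiol alongside compound; nearly all actives have a fitted effect of over 25% in size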; further: potency means the concentration at half of the fitted maximal effect)
Outline: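 Luminescence from a 4×ERE-luciferase reporter in BG1-Luc-4E2 cells served as read-out. Cells, pre-cultured 5 days in stripped-serum phenol-red-free medium, were exposed to compound with 17beta-estradiol co-stimulation for 21.5 h at 37 C.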

[7] = qHTS assay to identify small molecule antagonists of the estrogen receptor alpha (ER-alpha) signaling pathway using the BG1 cell line - cell viability counter screen (AID 743081);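 further: compound given together with 17beta-estradiol as the ER stimulus; nearly all actives have a fitted effect of over 45% in size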
Aromatase (Homo sapiens) = Aromatase (Homo sapiens) (UniProt P11511); assay: qHTS assay to identify aromatase inhibitors (AID 743083); further: nearly all actives have a fitted effect of over 55% in size; further: potency means the concentration at half of the fitted maximal effect
Sequence of Aromatase (Homo sapiens) (P11511 whole entry, looked up): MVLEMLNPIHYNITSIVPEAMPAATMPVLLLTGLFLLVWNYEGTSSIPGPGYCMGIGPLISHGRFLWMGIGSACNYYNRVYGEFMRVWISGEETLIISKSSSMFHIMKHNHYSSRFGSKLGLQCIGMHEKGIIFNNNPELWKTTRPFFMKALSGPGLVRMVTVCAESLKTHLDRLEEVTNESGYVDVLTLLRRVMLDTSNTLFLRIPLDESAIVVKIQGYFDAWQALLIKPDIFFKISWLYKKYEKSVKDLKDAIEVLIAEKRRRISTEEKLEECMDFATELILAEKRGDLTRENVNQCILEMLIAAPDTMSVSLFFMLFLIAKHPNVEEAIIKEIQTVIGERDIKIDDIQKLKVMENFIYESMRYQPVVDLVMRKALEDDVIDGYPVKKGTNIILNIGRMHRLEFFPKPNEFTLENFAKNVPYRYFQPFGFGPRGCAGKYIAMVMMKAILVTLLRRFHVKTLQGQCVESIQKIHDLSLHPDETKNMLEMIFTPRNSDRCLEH

[8] = target: Estrogen receptor (Homo sapiens) (UniProt P03372); assay: qHTS assay to identify small molecule agonists of the estrogen receptor alpha (ER-alpha) signaling pathway using the BG1 cell line (AID 743079); details: BG1Luc4E2 cells, ERE-luciferase agonist, 22 h; activation: at 70.3 µM (top of the series); further: nearly all actives have a fitted effect of over 20% in size
[9] = target: Estrogen receptor (Homo sapiens) (UniProt P03372); assay: qHTS assay to identify small molecule antagonists of the estrogen receptor alpha (ER-alpha) signaling pathway (AID 743069; active means well fitted curve in the direction sought with a large enough effect in the signal ratio in the repeat runs, not every such curve was filed as active; the % refers to the signal ratio; further: potency means the concentration at half of the fitted maximal effect)
Outline: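 Screening used a UAS-driven beta-lactamase reporter integrated into HEK293 cells expressing ER-alpha, stimulated with 17beta-estradiol alongside test compounds over 18 hr at 37C; signal came from LiveBLAzer B/G FRET fluorescence.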

Compound	Potency [1]	Potency [2]	outcome [3]	Potency [4]	Potency [5]	Potency [6]	Potency [7]	Potency (Aromatase (Homo sapiens))	Potency [8]	Potency [9]
CC1=Nc2ccc3ccccc3c2C1(C)C	inactive	inactive	inactive	inactive	inactive	inactive	inactive	inactive	–	–
CC(C)c1nc(CN(C)C(=O)N[C@H](C(=O)N[C@@H](Cc2ccccc2)C[C@H](O)[C@H](Cc2ccccc2)NC(=O)OCc2cncs2)C(C)C)cs1	15 µM (active)	10.6 µM (active)	inactive	inactive	inactive	inactive	–	inactive	inactive	–
CC(C)(c1ccccc1)c1ccccc1	inactive	inactive	inactive	inactive	–	–	inactive	inactive	–	–
c1csc(SSc2cccs2)c1	inactive	inactive	inactive	inactive	–	–	inactive	inactive	–	–
O=C1NCCN1CCO	inactive	inactive	inactive	inactive	–	–	inactive	inactive	–	–
CC1(C)[C@H](C(=O)O)N2C(=O)C[C@H]2S1(=O)=O	inactive	inactive	inactive	inactive	inactive	inactive	inactive	inactive	inactive	–
CC(=O)c1ccc([N+](=O)[O-])cc1	inactive	inactive	inactive	inactive	–	–	inactive	inactive	–	–
CC(=O)OCC[N+](C)(C)C	inactive	inactive	inactive	inactive	–	–	inactive	inactive	–	–
Cc1c(C)c2c(c(C)c1OC(=O)CCC(=O)OCCO)CC[C@@](C)(CCC[C@H](C)CCC[C@H](C)CCCC(C)C)O2	11.9 µM (active)	23.7 µM (active)	–	–	inactive	–	inactive	–	inactive	–
COC(=O)C1=C(C)NC(C)=C(C(=O)O[C@@H]2CCCN(Cc3ccccc3)C2)[C@@H]1c1cccc([N+](=O)[O-])c1	26.6 µM (active)	11.9 µM (active)	–	inactive	inactive	inactive	–	29.8 µM (active)	inactive	26.8 µM [inhibitor] (active)
CN1CCCC(n2nc(Cc3ccc(Cl)cc3)c3ccccc3c2=O)CC1 (configuration not stated)	21.1 µM (active)	21.1 µM (active)	–	inactive	inactive	inactive	–	inactive	inactive	–
CCCCCCC(C)(C)C(=O)O	inactive	inactive	inactive	–	inactive	inactive	inactive	inactive	inactive	–
CC(=O)N/N=C/c1ccc([N+](=O)[O-])o1	18.8 µM (active)	16.8 µM (active)	–	inactive	inactive	inactive	inactive	–	–	–
CC(=O)NC1(c2cccc(F)c2)CCN(CC[C@@]2(c3ccc(Cl)c(Cl)c3)CN(c3ccccc3)C(=O)CO2)CC1	7.72 µM (active)	10.9 µM (active)	–	39 µM (active)	inactive	54.6 µM (active)	–	–	–	–
O=[N+]([O-])c1ccc(O/N=C/c2cc(Br)c(O)c(Br)c2)c([N+](=O)[O-])c1	10.8 µM (active)	9.64 µM (active)	inactive	–	–	–	–	inactive	–	–
C[C@@H](O[C@H]1OCCN(Cc2n[nH]c(=O)[nH]2)[C@H]1c1ccc(F)cc1)c1cc(C(F)(F)F)cc(C(F)(F)F)c1	13.3 µM (active)	10.6 µM (active)	–	–	–	–	inactive	29.8 µM (active)	–	–
